Here are results for 37 compounds from PubChem BioAssay (Tox21).

Values joined by “and” are separate entries in the source; they are usually repeats but may differ in a detail not shown here. Equal values may be shown once. Results filed as inconclusive are left out. A structure can be active in one record and inactive in another. Active and inactive are the calls of the source. Unless noted, calls follow the shape of the full dose curve.

Test [1] can be described thus: qHTS assay to identify small molecule antagonists of the sonic hedgehog signaling (Shh) pathway (AID 1259369). Also: nearly all actives have a fitted effect of over 45% in size. Also: potency is read from the fitted curve at half-maximal effect. The gist of the method:
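Stable Gli1-Luc reporter NIH/3T3 clone; quantitative HTS in stimulated mode with conditioned medium. Luminescence measured after 24hr compound treatment at 37 C.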

Test [2] can be described thus: qHTS assay to identify small molecule agonists of the androgen receptor (AR) signaling pathway in the presence of an antagonist - cell viability counter screen (AID 1259379; active = well fitted curve in the direction sought with a large enough effect in the repeat runs; an effect the other way counts as inactive or inconclusive; also: nearly all actives have a fitted effect of over 25% in size; also: potency is read from the fitted curve at half-maximal effect). The gist of the method:
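Nilutamide-containing (3.0uM final) MDA-kb2 cultures, 3,000 cells/well, were treated with compounds across 15 concentrations. After 16 hr at 37C with no CO2, cell viability was determined by CellTiter-Fluor fluorescence in the luciferase assay wells.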
A general note: Quantitative high-throughput screening tests each substance at several concentrations.

Test [3] is described as follows: qHTS assay to identify small molecule agonists of the estrogen receptor beta (ER-beta) signaling pathway - cell viability counter screen (AID 1259380; active = well fitted curve in the direction sought with a large enough effect in the repeat runs; an effect the other way counts as inactive or inconclusive; also: nearly all actives have a fitted effect of over 30% in size; also: potency is read from the fitted curve at half-maximal effect). The procedure, abridged:
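Steps: plate ER-beta-UAS-bla HEK293T cells, rest 6 hr; add compounds in DMSO; incubate 16 hr at 37C, 5% CO2; add FRET substrate 2 hr; add CellTiter-Glo, wait 30 min at room temperature; read luminescence.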

Test [4] is described as follows: qHTS assay to identify small molecule antagonists of the estrogen receptor beta (ER-beta) signaling pathway - cell viability counter screen (AID 1259382; active = well fitted curve in the direction sought with a large enough effect in the repeat runs; an effect the other way counts as inactive or inconclusive; also: nearly all actives have a fitted effect of over 55% in size; also: potency is read from the fitted curve at half-maximal effect). The gist of the method:
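Viability is scored by CellTiter-Glo luminescence (30 min, room temperature) in ER-beta-UAS-bla HEK293T wells already read for reporter fluorescence. Compound exposure lasts 16 hr at 37C alongside 1nM 17-beta-estradiol in charcoal-stripped serum medium.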

Test [5] can be described thus: qHTS assay to identify small molecule agonists or antagonists of the thyroid stimulating hormone receptor (TSHR) signaling pathway - wild type cell line counter screen (AID 1259384). The gist of the method: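 Wild-type Hek293 cells, 800/well, 18 h at 37C, then compound with Ro20-1724 for 30 min RT. cAMP by HTRF (cAMP-d2/anti-cAMP cryptate), 1 h RT, fluorescence read. 15 concentrations, triplicates.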

For test [6], the target named is Thyrotropin receptor (Homo sapiens) (UniProt P16473). The test is described as follows: qHTS assay to identify small molecule antagonists of the thyroid stimulating hormone receptor (TSHR) signaling pathway (AID 1259385). Also: nearly all actives have a fitted effect of over 20% in size. Also: potency is read from the fitted curve at half-maximal effect. The gist of the method:
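TSHR-HEK293 cells (800/well) plated 18 h, then compounds with Ro20-1724 and TSH at 1.5 ng/mL final, 30 min at room temperature. cAMP quantified by HTRF (cAMP-d2/anti-cAMP-cryptate, 1 h); 15 concentrations in triplicate.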

Test [7] concerns the target Estrogen receptor (Homo sapiens) (UniProt P03372). The test is described as follows: qHTS assay to identify small molecule agonists of the estrogen receptor alpha (ER-alpha) signaling pathway in the presence of an antagonist (AID 1259383). Also: top concentration of the series differs between compounds; nearly all actives have a fitted effect of over 15% in size. The gist of the method: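 Readout was ERE-driven luciferase luminescence in VM7Luc4E2 cells, which express full-length ER-alpha endogenously. Compounds were tested at 15 concentrations for 22hr alongside 10.0nM ICI-182,780 (final concentration).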

The target of test [8] is Estrogen receptor beta (Homo sapiens) (UniProt Q92731). As to the kind of experiment: qHTS assay to identify small molecule agonists of the estrogen receptor beta (ER-beta) signaling pathway (AID 1259377; active = well fitted activation curve with a large enough effect in the signal ratio in the repeat runs, not every such curve was filed as active; the % refers to the signal ratio). The gist of the method:
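HEK293T ER-beta-UAS-bla; 2% charcoal-stripped FBS; cells pre-incubated 6 hr, compound 16 hr, 37C/5% CO2; LiveBLAzer B/G FRET substrate 2 h RT; fluorescence intensity read.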

Test [9] shares this target. As to the kind of experiment: qHTS assay to identify small molecule antagonists of the estrogen receptor beta (ER-beta) signaling pathway (AID 1259378; active = well fitted inhibition curve with a large enough effect in the signal ratio in the repeat runs, not every such curve was filed as active; the % refers to the signal ratio; also: potency is read from the fitted curve at half-maximal effect). The procedure, abridged: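 ER-beta-UAS-bla HEK293T cells in 2% charcoal-stripped FBS medium treated with compound plus 1nM final 17-beta-estradiol for 16 hr at 37C. Beta-lactamase reporter read by FRET substrate fluorescence after 2 hours at room temperature.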

Test [10] deals with Androgen receptor (Homo sapiens) (UniProt P10275). As to the kind of experiment: qHTS assay to identify small molecule agonists of the androgen receptor (AR) signaling pathway in the presence of an antagonist (AID 1259381). Also: nearly all actives have a fitted effect of over 15% in size. The gist of the method: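 Reporter-gene luminescence from MDA-kb2 cells exposed 16hr at 37C (0% CO2) to 15-point compound titrations with 3.0uM final nilutamide as AR antagonist.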
Chain of Androgen receptor (Homo sapiens) (P10275 whole entry, looked up): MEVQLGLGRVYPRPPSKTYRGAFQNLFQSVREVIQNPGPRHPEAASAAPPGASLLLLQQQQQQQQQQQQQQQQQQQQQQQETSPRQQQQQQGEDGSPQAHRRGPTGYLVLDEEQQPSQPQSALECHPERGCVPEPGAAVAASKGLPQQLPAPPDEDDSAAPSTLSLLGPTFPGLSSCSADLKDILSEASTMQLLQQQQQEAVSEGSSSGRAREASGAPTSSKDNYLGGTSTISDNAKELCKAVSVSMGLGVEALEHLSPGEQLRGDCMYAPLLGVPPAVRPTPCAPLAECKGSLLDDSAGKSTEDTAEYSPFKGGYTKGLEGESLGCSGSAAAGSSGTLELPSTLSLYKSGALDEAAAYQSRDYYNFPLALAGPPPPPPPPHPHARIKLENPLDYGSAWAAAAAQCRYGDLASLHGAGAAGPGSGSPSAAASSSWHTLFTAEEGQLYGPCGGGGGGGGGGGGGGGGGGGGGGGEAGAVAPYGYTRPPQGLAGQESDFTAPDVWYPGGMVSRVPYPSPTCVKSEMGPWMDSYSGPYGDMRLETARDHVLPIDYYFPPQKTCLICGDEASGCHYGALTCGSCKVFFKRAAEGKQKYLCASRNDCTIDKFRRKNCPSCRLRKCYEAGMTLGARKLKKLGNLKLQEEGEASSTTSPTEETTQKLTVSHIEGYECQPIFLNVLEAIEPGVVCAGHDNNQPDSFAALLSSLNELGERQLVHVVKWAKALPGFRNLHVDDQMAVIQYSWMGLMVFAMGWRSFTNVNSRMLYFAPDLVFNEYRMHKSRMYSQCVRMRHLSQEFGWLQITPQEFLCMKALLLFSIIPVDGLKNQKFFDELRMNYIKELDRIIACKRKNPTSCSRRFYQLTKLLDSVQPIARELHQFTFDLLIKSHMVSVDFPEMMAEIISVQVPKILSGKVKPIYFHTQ

Chain of Estrogen receptor beta (Homo sapiens) (Q92731 whole entry, looked up): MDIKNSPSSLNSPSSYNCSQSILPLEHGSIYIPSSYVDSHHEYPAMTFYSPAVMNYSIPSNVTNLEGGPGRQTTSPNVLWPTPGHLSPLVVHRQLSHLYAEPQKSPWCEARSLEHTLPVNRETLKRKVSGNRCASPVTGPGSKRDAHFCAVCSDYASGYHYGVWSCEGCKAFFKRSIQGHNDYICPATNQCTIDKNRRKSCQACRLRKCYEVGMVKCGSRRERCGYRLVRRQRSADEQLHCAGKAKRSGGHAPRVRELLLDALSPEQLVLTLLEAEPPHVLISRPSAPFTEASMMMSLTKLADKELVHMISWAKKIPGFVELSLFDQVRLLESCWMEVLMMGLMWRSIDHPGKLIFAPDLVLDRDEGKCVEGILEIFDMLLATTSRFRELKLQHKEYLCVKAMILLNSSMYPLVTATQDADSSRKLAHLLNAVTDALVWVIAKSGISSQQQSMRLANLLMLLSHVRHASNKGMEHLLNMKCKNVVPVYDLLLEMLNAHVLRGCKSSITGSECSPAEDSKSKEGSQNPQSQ
Chain of Thyrotropin receptor (Homo sapiens) (P16473 whole entry, looked up): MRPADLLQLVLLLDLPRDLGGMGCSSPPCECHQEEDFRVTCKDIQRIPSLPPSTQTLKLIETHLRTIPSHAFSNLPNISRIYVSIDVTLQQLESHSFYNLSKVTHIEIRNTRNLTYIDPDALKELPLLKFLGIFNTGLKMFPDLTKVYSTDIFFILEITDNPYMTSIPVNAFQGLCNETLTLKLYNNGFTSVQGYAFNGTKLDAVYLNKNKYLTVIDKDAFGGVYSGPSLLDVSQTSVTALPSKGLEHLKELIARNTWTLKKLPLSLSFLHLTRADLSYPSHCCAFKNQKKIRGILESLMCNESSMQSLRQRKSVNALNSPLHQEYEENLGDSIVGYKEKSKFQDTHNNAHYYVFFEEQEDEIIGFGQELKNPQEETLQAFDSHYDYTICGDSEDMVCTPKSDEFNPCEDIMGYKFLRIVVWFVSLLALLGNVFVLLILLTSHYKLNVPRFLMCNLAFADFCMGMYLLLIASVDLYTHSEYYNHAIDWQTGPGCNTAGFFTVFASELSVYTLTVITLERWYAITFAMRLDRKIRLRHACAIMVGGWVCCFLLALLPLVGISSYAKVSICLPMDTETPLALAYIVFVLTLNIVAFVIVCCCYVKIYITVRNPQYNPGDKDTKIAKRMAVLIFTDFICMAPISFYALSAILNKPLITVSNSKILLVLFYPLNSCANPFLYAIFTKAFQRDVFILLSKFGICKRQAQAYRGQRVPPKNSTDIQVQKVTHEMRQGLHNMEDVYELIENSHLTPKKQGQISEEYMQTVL
Chain of Estrogen receptor (Homo sapiens) (P03372 whole entry, looked up): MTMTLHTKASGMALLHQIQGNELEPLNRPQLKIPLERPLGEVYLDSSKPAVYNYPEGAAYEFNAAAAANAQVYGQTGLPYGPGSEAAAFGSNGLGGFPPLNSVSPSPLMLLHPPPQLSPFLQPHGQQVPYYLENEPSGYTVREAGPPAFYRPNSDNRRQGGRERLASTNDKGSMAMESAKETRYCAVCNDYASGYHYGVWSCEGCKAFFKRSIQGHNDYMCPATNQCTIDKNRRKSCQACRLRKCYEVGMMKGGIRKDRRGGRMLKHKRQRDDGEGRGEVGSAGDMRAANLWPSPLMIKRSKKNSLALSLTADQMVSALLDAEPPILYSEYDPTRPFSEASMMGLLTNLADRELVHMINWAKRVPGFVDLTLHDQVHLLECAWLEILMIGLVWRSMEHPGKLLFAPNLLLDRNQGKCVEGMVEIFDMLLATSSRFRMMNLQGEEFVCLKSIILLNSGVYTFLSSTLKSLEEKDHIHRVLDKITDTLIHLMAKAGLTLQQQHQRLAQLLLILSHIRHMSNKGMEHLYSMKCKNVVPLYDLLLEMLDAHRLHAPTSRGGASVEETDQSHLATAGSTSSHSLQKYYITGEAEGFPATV

With `Cc1ccc([N+](=O)[O-])c(C)c1`, the Potency result in test [1], in [2], in test [5] and in test [6] was “inactive” in each case. Further, the Potency is 6.11 µM (active) and inactive in test [3]; 8.63 µM (active) and inactive in [4].
With `CCCCCC1C(=O)CCC1CC(=O)OC` (centres undefined), the Potency entry in test [1], in [2], in [3], in test [4], in test [7] and in test [5] was “inactive” each time. Besides, in [6], the Potency result is “inactive”.
As for `O=C(O)c1cc(=O)[nH]c(=O)[nH]1`, in test [1], the Potency entry was “inactive and 13.3 µM (active)”. The Potency entry in [3], in test [4], in test [5] and in test [6] was “inactive” throughout.
Take `C[C@]12CC[C@@H]3c4ccc(O)cc4CC[C@H]3[C@@H]1CC[C@H]2O`: the Potency in [1] was 4.94 µM (active) and 4.86 µM (active); in [6], 31.2 µM (active). Besides, the Potency result in [5] was “inactive”.
On to `CC(C)(C)c1cccc(C(C)(C)C)c1O`, for which the Potency result in test [2], in [3], in [4], in test [7], in test [5] and in [6] was “inactive” each time.
`COc1cc([C@H]2Oc3cc([C@H]4Oc5cc(O)cc(O)c5C(=O)[C@@H]4O)ccc3O[C@@H]2CO)ccc1O`: the Potency in [1] was 19.3 µM (active). In addition, the Potency result in [3], in test [4] and in [7] was “inactive” throughout.
With `CCCCCC=O`, the Potency entry in [1], in [3], in test [4], in test [7], in test [5] and in test [6] was “inactive” throughout.
Turning to `Nc1cc(Cl)c(N)c(Cl)c1`, the Potency result in [3] and in test [4] was “inactive” in each case.
For `Cc1ccc(C)c(O)c1`, the Potency entry in test [1], in test [2], in [3], in test [4], in test [5] and in test [6] was “inactive” in each case.
Turning to `Cc1ccc(S(=O)(=O)O)cc1C`, the Potency entry in test [1], in test [2], in test [3], in test [4], in [5] and in test [6] was “inactive” each time.
In the case of `CC(C)(Oc1ccc(Cl)cc1)C(=O)O`, the Potency result in test [1], in [3], in [4], in test [5] and in [6] was “inactive” each time.
Turning to `CC(=O)[C@H]1CC[C@H]2[C@@H]3CC=C4C[C@@H](O)CC[C@]4(C)[C@H]3CC[C@]12C`, the Potency entry in test [8], in [2], in [4], in test [5] and in test [6] was “inactive” in each case. Besides, the Potency in test [9] is 1.88 µM (active).
In the case of `C=C[C@H]1CN2CC[C@H]1C[C@@H]2[C@@H](O)c1ccnc2ccc(OC)cc12`, the Potency entry in [2], in test [3] and in [4] was “inactive” throughout.
On to `CCCCCCCCCCC(CO)CCCCCCCC` (centres undefined), for which the Potency entry in test [1], in [3], in [4], in [5] and in [6] was “inactive” each time.
As to `CC/C(=C(/CC)c1ccc(O)cc1)c1ccc(O)cc1`, the Potency is 60.6 µM (active) and inactive in test [2]; 60.6 µM (active) and 61.1 µM (active) in test [3]; 60.6 µM (active) and inactive in test [4]. Moreover, the Potency result in test [5] and in test [6] was “inactive” in each case.
For the compound `Oc1c(Cl)ccc(Cl)c1Cl`, the Potency entry in test [1], in [2] and in test [4] was “inactive” throughout.
`COCCOCCOCCO`: the Potency entry in [1], in test [3], in test [4], in [5] and in test [6] was “inactive” each time.
As to `CCOC(=O)C(C)Oc1ccc(Oc2cnc3cc(Cl)ccc3n2)cc1` (centres undefined), the Potency result in test [1], in test [3], in test [4], in test [5] and in [6] was “inactive” in each case.
With `CC(C)[N+](C)(CCOC(=O)C1c2ccccc2Oc2ccccc21)C(C)C`, the Potency entry in [1], in test [2], in [3], in test [4], in test [5] and in [6] was “inactive” throughout.
`Cc1ccc(S(=O)(=O)NCl)cc1`: the Potency entry in test [1], in test [2], in test [3], in test [4], in test [5] and in test [6] was “inactive” each time.
`O=C(O)c1ccc(O)cc1`: the Potency result in [1], in [2], in [3], in [4], in [5] and in [6] was “inactive” in each case.
For `c1ccc2ncccc2c1`, the Potency result in test [1], in test [3], in test [4], in [5] and in test [6] was “inactive” in each case.
Take `NCCN`: the Potency entry in test [1], in test [3], in test [4], in test [5] and in test [6] was “inactive” in each case.
Take `CC(=O)Nc1ccc2c(c1)Cc1cc(NC(C)=O)ccc1-2`: the Potency entry in test [1], in test [2], in test [3], in [4], in test [5] and in test [6] was “inactive” in each case.
Consider `CC[C@]12CCCN3CCc4c(n(c5ccccc45)[C@@](O)(C(=O)OC)C1)[C@@H]32`, for which the Potency result in [1], in test [3], in [10] and in test [4] was “inactive” in each case.
For `C=C[Si](OCCOC)(OCCOC)OCCOC`, the Potency entry in test [1], in test [3], in test [4], in test [7], in test [5] and in test [6] was “inactive” in each case.
On to `Cc1ccc(C(C)(C)C)cc1`, for which the Potency result in [1], in test [3], in test [4], in test [5] and in test [6] was “inactive” in each case.
As for `CC1(C)O[C@@H]2C[C@H]3[C@@H]4C[C@H](F)C5=CC(=O)C=C[C@]5(C)[C@@]4(F)[C@@H](O)C[C@]3(C)[C@]2(C(=O)CO)O1`, the Potency result in test [1], in test [3], in [4], in test [7], in test [5] and in test [6] was “inactive” in each case.
Regarding `C1CN(SSN2CCOCC2)CCO1`, the Potency in test [1] was 12.1 µM (active) and 24.3 µM (active); in test [3], “inactive and 48.6 µM (active)”. The Potency entry in test [2], in test [4], in [5] and in [6] was “inactive” in each case.
With `Cc1cccc(Nc2ccccc2C(=O)O)c1C`, the Potency result in test [1], in test [3] and in [4] was “inactive” throughout.
In the case of `Nc1ccc2c(c1)C(=O)c1ccccc1C2=O`, the Potency result in [1] and in [4] was “inactive” in each case.
Consider `CCCCCCOCCOCCO`, for which the Potency entry in test [1], in test [3], in test [4], in test [5] and in [6] was “inactive” each time.
With `C[N+](C)(C)CCO`, the Potency result in [1], in test [3], in test [4], in test [5] and in [6] was “inactive” each time.
In the case of `C/C=C/C(=O)N(CC)c1ccccc1C`, the Potency entry in [1], in test [3], in test [4], in [5] and in [6] was “inactive” each time.
Turning to `C=C[C@H]1CN2CC[C@H]1C[C@H]2[C@H](O)c1ccnc2ccc(OC)cc12`, the Potency result in [2], in test [3] and in test [4] was “inactive” each time.
With `CCCOCCO`, the Potency entry in [1], in test [2], in test [3], in [4], in [5] and in test [6] was “inactive” each time.
In the case of `OCCNCCO`, the Potency result in [1], in test [3], in test [4], in [7], in [5] and in [6] was “inactive” throughout.
